Results taken from article PMC10812921, “Transcriptional Coactivator BOB1 (OBF1, OCA-B) Modulates the Specificity of DNA Recognition by the POU-Domain Factors OCT1 and OCT2 in a Monomeric Configuration”.

Columns and labels:
[1] = target: POU1 (OCT1 POU domain) (human, UniProt P14859 260-458); test: EMSA-SELEX-seq; no BOB1; 20 mM Tris-HCl pH 7.6, 140 mM NaCl, 10% glycerol, 0.5 mM EDTA, 0.05% Triton X-100, 0.1 mg/mL BSA, 0.1 mg/mL poly(dI-dC), 5 mM DTT, room temperature, 20 min; high values mean tight binding; conditions: protein: recombinant; dsDNA, one strand shown
In short: (§1)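 In this selection, tagged POU-domain proteins from E. coli BL21, purified under denaturing conditions and renatured, were bound to a PCR-amplified double-stranded random 35-nt library with or without coactivator protein. Reactions held 30 ng protein, 300 ng library and, where used, 28 ng coactivator protein in 20 μL Tris–HCl pH 7.6 binding buffer for 20 min at RT. Complex bands were cut from native 6% PAGE, eluted and PCR-amplified over four rounds, then Illumina-sequenced, and binding preference is the percentage of sequenced 8-mers matching a motif pattern.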

[2] = target: T1, POU2 (OCT2 POU domain) (human, UniProt P09086 175-386); test: as above; conditions: protein: recombinant; dsDNA, one strand shown
T1 sequence: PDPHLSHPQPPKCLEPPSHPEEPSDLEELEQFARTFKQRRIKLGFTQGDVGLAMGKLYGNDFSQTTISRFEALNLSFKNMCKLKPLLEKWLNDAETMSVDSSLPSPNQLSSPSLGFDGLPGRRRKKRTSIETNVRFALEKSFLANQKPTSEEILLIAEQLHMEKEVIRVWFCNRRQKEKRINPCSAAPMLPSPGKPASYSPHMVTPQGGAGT
In short: as §1

[3] = target: POU1 (OCT1 POU domain);BOB1 (OBF1, OCA-B) (human;human, UniProt P14859;Q16633 260-458;1-256, |); test: EMSA-SELEX-seq; with BOB1 (ternary complex band); 20 mM Tris-HCl pH 7.6, 140 mM NaCl, 10% glycerol, 0.5 mM EDTA, 0.05% Triton X-100, 0.1 mg/mL BSA, 0.1 mg/mL poly(dI-dC), 5 mM DTT, room temperature, 20 min; high values mean tight binding; conditions: protein: recombinant;recombinant; copies: 1;1; dsDNA, one strand shown
In short: as §1

[4] = target: T2, POU2 (OCT2 POU domain);BOB1 (OBF1, OCA-B) (human;human, UniProt P09086;Q16633 175-386;1-256, |); test: as above; conditions: protein: recombinant;recombinant; copies: 1;1; dsDNA, one strand shown
T2 sequence 1: T1 sequence
T2 sequence 2: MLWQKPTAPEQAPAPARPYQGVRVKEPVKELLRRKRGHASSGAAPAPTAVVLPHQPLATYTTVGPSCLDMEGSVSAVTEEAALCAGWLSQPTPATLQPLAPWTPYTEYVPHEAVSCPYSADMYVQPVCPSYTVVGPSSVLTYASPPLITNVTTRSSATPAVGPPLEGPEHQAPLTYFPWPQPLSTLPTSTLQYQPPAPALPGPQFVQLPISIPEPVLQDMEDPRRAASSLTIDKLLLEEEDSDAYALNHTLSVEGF
In short: as §1

Chain of POU1 (OCT1 POU domain) (P14859 260-458): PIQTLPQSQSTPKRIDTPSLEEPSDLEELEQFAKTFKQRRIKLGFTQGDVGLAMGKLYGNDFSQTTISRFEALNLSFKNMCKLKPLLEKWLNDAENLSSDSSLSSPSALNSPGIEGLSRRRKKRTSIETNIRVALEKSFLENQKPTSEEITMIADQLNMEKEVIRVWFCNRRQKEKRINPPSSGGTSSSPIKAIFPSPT

Sequence | binding signal [1] | binding signal [2] | binding signal [3] | binding signal [4]
AGCGAAAA | 0.0389 % of ANNNNAAN 8-mers | 0.0386 % of ANNNNAAN 8-mers | 0.0418 % of ANNNNAAN 8-mers | 0.033 % of ANNNNAAN 8-mers
ACGTCAAG | 0.0191 % of ANNNNAAN 8-mers | 0.0253 % of ANNNNAAN 8-mers | 0.0203 % of ANNNNAAN 8-mers | 0.0198 % of ANNNNAAN 8-mers
ATTACAAT | 0.195 % of ANNNNAAN 8-mers | 0.26 % of ANNNNAAN 8-mers | 0.0847 % of ANNNNAAN 8-mers | 0.0966 % of ANNNNAAN 8-mers
AAAACAAT | 0.0736 % of ANNNNAAN 8-mers | 0.0604 % of ANNNNAAN 8-mers | 0.0913 % of ANNNNAAN 8-mers | 0.0735 % of ANNNNAAN 8-mers
ATACGAAT | 0.0908 % of ANNNNAAN 8-mers | 0.101 % of ANNNNAAN 8-mers | 0.0687 % of ANNNNAAN 8-mers | 0.0759 % of ANNNNAAN 8-mers
AGGTAAAG | 0.0801 % of ANNNNAAN 8-mers | 0.0708 % of ANNNNAAN 8-mers | 0.116 % of ANNNNAAN 8-mers | 0.071 % of ANNNNAAN 8-mers
AGGAGAAA | 0.0572 % of ANNNNAAN 8-mers | 0.0541 % of ANNNNAAN 8-mers | 0.0539 % of ANNNNAAN 8-mers | 0.0471 % of ANNNNAAN 8-mers
AAAATAAA | 0.153 % of ANNNNAAN 8-mers | 0.16 % of ANNNNAAN 8-mers | 0.148 % of ANNNNAAN 8-mers | 0.105 % of ANNNNAAN 8-mers
ACTCGAAT | 0.0484 % of ANNNNAAN 8-mers | 0.0518 % of ANNNNAAN 8-mers | 0.0402 % of ANNNNAAN 8-mers | 0.0504 % of ANNNNAAN 8-mers
AGGGGAAA | 0.101 % of ANNNNAAN 8-mers | 0.0794 % of ANNNNAAN 8-mers | 0.109 % of ANNNNAAN 8-mers | 0.0826 % of ANNNNAAN 8-mers
AGTGTAAG | 0.032 % of ANNNNAAN 8-mers | 0.0443 % of ANNNNAAN 8-mers | 0.0406 % of ANNNNAAN 8-mers | 0.0421 % of ANNNNAAN 8-mers
AACATAAC | 0.0526 % of ANNNNAAN 8-mers | 0.0506 % of ANNNNAAN 8-mers | 0.0347 % of ANNNNAAN 8-mers | 0.033 % of ANNNNAAN 8-mers
AACTGAAC | 0.0179 % of ANNNNAAN 8-mers | 0.019 % of ANNNNAAN 8-mers | 0.0168 % of ANNNNAAN 8-mers | 0.0182 % of ANNNNAAN 8-mers
ATACTAAT | 0.17 % of ANNNNAAN 8-mers | 0.182 % of ANNNNAAN 8-mers | 0.0745 % of ANNNNAAN 8-mers | 0.11 % of ANNNNAAN 8-mers
ACTCAAAG | 0.0336 % of ANNNNAAN 8-mers | 0.0242 % of ANNNNAAN 8-mers | 0.0367 % of ANNNNAAN 8-mers | 0.0165 % of ANNNNAAN 8-mers
ATTGTAAT | 0.312 % of ANNNNAAN 8-mers | 0.357 % of ANNNNAAN 8-mers | 0.116 % of ANNNNAAN 8-mers | 0.137 % of ANNNNAAN 8-mers
AGGGTAAC | 0.0339 % of ANNNNAAN 8-mers | 0.0328 % of ANNNNAAN 8-mers | 0.0343 % of ANNNNAAN 8-mers | 0.0322 % of ANNNNAAN 8-mers
AGTACAAG | 0.029 % of ANNNNAAN 8-mers | 0.0253 % of ANNNNAAN 8-mers | 0.0359 % of ANNNNAAN 8-mers | 0.0297 % of ANNNNAAN 8-mers
AATGAAAT | 0.139 % of ANNNNAAN 8-mers | 0.157 % of ANNNNAAN 8-mers | 0.14 % of ANNNNAAN 8-mers | 0.121 % of ANNNNAAN 8-mers
AGCTGAAG | 0.0187 % of ANNNNAAN 8-mers | 0.0265 % of ANNNNAAN 8-mers | 0.025 % of ANNNNAAN 8-mers | 0.0223 % of ANNNNAAN 8-mers
ACCTAAAG | 0.0145 % of ANNNNAAN 8-mers | 0.0173 % of ANNNNAAN 8-mers | 0.0219 % of ANNNNAAN 8-mers | 0.0223 % of ANNNNAAN 8-mers
AACTAAAA | 0.0431 % of ANNNNAAN 8-mers | 0.0478 % of ANNNNAAN 8-mers | 0.0386 % of ANNNNAAN 8-mers | 0.0305 % of ANNNNAAN 8-mers
AGTAGAAC | 0.0271 % of ANNNNAAN 8-mers | 0.0242 % of ANNNNAAN 8-mers | 0.0242 % of ANNNNAAN 8-mers | 0.0239 % of ANNNNAAN 8-mers
AACCCAAT | 0.0206 % of ANNNNAAN 8-mers | 0.019 % of ANNNNAAN 8-mers | 0.0273 % of ANNNNAAN 8-mers | 0.0223 % of ANNNNAAN 8-mers
ACCCCAAT | 0.0145 % of ANNNNAAN 8-mers | 0.0167 % of ANNNNAAN 8-mers | 0.0172 % of ANNNNAAN 8-mers | 0.019 % of ANNNNAAN 8-mers
ACGATAAG | 0.0275 % of ANNNNAAN 8-mers | 0.0311 % of ANNNNAAN 8-mers | 0.0215 % of ANNNNAAN 8-mers | 0.0314 % of ANNNNAAN 8-mers
AGCTTAAG | 0.029 % of ANNNNAAN 8-mers | 0.0391 % of ANNNNAAN 8-mers | 0.0379 % of ANNNNAAN 8-mers | 0.0355 % of ANNNNAAN 8-mers
ATCAAAAC | 0.0465 % of ANNNNAAN 8-mers | 0.0443 % of ANNNNAAN 8-mers | 0.0539 % of ANNNNAAN 8-mers | 0.0347 % of ANNNNAAN 8-mers
ATACGAAA | 0.0698 % of ANNNNAAN 8-mers | 0.0777 % of ANNNNAAN 8-mers | 0.0698 % of ANNNNAAN 8-mers | 0.0693 % of ANNNNAAN 8-mers
ATTTGAAG | 0.0713 % of ANNNNAAN 8-mers | 0.0604 % of ANNNNAAN 8-mers | 0.0909 % of ANNNNAAN 8-mers | 0.0545 % of ANNNNAAN 8-mers
